Each structure is given as a SMILES string. In all, about 360,000 compounds went through this assay and about 800 (0.22%) were called active. Only a selection was taken, and actives are over-represented in it overall. Values without a mark were called inactive.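 Rule for the calls: active = activation of at least 8% versus controls, or a plate z-score of at least 8; inactive = the rest.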

The assay is described as follows: activators of alpha-DG glycosylation, primary screen, uHTS, Pro5-aDG cells, AlphaScreen (AID 624168).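 Note: Pro5 are CHO cells carrying HIG-tagged alpha-DG that lacks glycosylation.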 As to conditions: alpha-DG glycosylation AlphaScreen (IIH6), at 10 µM, hits give high values, 0% Pro5, 100% B10-LARGE cell signal.
`CN1OC(COC(=O)c2ccc(Cl)cc2)CC1c1ccccc1` (configuration not stated): the activation is 0.1%.

With `CC(=O)N(c1ccc2oc(=O)sc2c1)S(=O)(=O)c1ccc(C)cc1`, the activation is 0%.

On to `COCCNC(=O)C(OC(=O)c1cccs1)c1ccc(F)cc1` (configuration not stated), for which the activation is -0.1%.

`COc1cc(CNCCN(C)C)ccc1OCc1c(F)cccc1Cl`: the activation is 8.5% (active).

As to `CC(NC(=O)COC(=O)Cn1cc(C(F)(F)F)ccc1=O)c1ccccc1` (configuration not stated), the activation was -0.1%.

Take `O=C1CC(Cc2ccccc2)C(=O)N1c1ccc(Cl)cn1` (configuration not stated): the activation was -0.3%.

Take `Cc1ccc(OCC(O)CN2CCN(CC(O)COc3ccc(C)cc3Cl)CC2)c(Cl)c1` (configuration not stated): the activation was 3.9% (active).

Regarding `COc1cc(OC)cc(C(=O)NC(=S)N2CCN(c3ccc(C(F)(F)F)cc3[N+](=O)[O-])CC2)c1`, the activation was 0.3%.

On to `CN(O)C(=S)c1ccccc1`, for which the activation is -0.2%.

With `O=C(NCc1cccnc1)c1ccc(CS(=O)(=O)c2ccc(Br)cc2)o1`, the activation is -0.2%.

In the case of `Cc1cc(=O)oc(C)c1C(=O)NC1CC(C)(C)NC(C)(C)C1`, the activation was -0.1%.

With `Fc1ccc(OCc2nn3c(Cn4nnc5ccccc54)nnc3s2)cc1`, the activation was 0.5%.

For `COc1ccc(C2c3[nH]c4ccccc4c3C[C@H]3C(=O)N(CC(C)C)CC(=O)N23)c(OC)c1` (some centres not stated), the activation is 0.3%.

`CCNC(=O)NC(=O)C(C)OC(=O)c1cc(S(=O)(=O)N2CCCCCC2)ccc1OC` (configuration not stated): the activation is 0%.

Consider `CNC1(c2nnnn2-c2c(C)cccc2C)CCOC(C)(C)C1` (configuration not stated), for which the activation is 0.1%.

On to `COc1cccc(CN(C)CC(O)COC(c2ccccc2)c2ccccc2C)c1` (configuration not stated), for which the activation was 0.1%.

Turning to `Cc1ccc(CSc2ccc(S(=O)(=O)N3CCCCC3)cn2)cc1`, the activation is 0.2%.

Turning to `COc1ccccc1OCCn1c(SCC(N)=O)nc2ccccc21`, the activation was 0%.

Consider `C=CCOc1cccc(CNn2cn[nH]c2=S)c1`, for which the activation is 0%.

For the compound `O=C(OCC(=O)N1CCc2ccccc21)c1ccc([N+](=O)[O-])cc1`, the activation was 0.1%.

In the case of `COc1cccc(C(=O)Nc2nnc(S(=O)(=O)N3CCOCC3)s2)c1`, the activation was -0.1%.

Take `CC1(C)CC(=O)C=C(NC2CC(C)(C)NC(C)(C)C2)C1`: the activation was -0.2%.

Regarding `O=C(CCSCCc1ccccn1)Nc1nccs1`, the activation is -0.1%.

Turning to `O=C1OCCOC2CCCc3oc(-c4ccccc4)c1c32` (configuration not stated), the activation is 0.5%.

For the compound `Nc1cccnc1Sc1ccccc1`, the activation was 0%.

Regarding `O=C(NC(c1ccc(-c2ccccc2)cc1)c1cnccn1)C1CCN(CCOc2ccc(Cl)cc2Cl)CC1` (configuration not stated), the activation is 7.1% (active).

For the compound `O=C(/C(=N\O)n1cncn1)c1ccc(Br)cc1Br`, the activation was 0.2%.

As to `CCCCN(CC)CCCNC(=O)c1ccc(CSc2nc3ccncc3[nH]2)cc1`, the activation was -0.1%.

`CC(=O)Oc1cccc(N2C(=O)C3CC=C(Cl)CC3C2=O)c1` (configuration not stated): the activation is 2.9% (active).

Consider `O=c1ccc2cc(S(=O)(=O)N3CCN(c4ccccc4)CC3)ccc2o1`, for which the activation is 8.4% (active).

In the case of `O=C(COc1cccc(Cl)c1)NCc1ccccc1`, the activation was 0.1%.

Take `COCCc1nn2c(=O)cc(COC(=O)c3cc(OC)c(OC)c(OC)c3)nc2s1`: the activation was -0.1%.

On to `O=C(Oc1ccccc1C(=S)N1CCCCC1)c1cc([N+](=O)[O-])cc([N+](=O)[O-])c1`, for which the activation is -0.2%.

In the case of `Cc1[nH][nH]c(=O)c1C(c1ccc(-c2ccc(Cl)cc2)o1)c1c(C)[nH][nH]c1=O`, the activation is 0%.

On to `Cc1ccc(N2C(=O)SC(N(CC(=O)O)c3ccc(C)cc3)C2=O)cc1` (configuration not stated), for which the activation is 1.3%.

`Cc1ccsc1/C=N/NC(=O)Cc1cc(=O)[nH][nH]1`: the activation is -0.1%.

Regarding `Cc1ccc(F)c(S(=O)(=O)NC(=O)C2(C)CCN2C(=O)c2ccco2)c1` (configuration not stated), the activation was -0.2%.

Regarding `Cc1ccc(NC(=O)CN(C)CC(=O)Nc2cccc(F)c2)cc1[N+](=O)[O-]`, the activation was 10% (active).

For the compound `CCOc1ccccc1Nc1nnc(SCC(=O)NCC2CCCO2)s1` (configuration not stated), the activation is 5.2% (active).

For `COc1ccc(NC(=O)CSc2nnc(C3CC3)n2C)cc1S(=O)(=O)N1CCCCC1`, the activation was -0.1%.

For `CCCCNCc1ccc(SC)cc1`, the activation is 0.3%.

With `O=C(NCC(=O)N(Cc1cccs1)C(C(=O)NC1CCCCC1)c1ccco1)c1cccs1` (configuration not stated), the activation was 0.5%.

In the case of `O=C(NCc1cccs1)C(=O)NCC1OCCCN1S(=O)(=O)c1ccc(F)cc1` (configuration not stated), the activation is 0%.

Take `COc1ccc(Cl)cc1NC(=O)NCC1CCN(Cc2ccccc2F)CC1`: the activation is 1%.

In the case of `Cc1ccccc1OCc1nnc(SCC(=O)N2c3ccccc3Sc3ccc(Cl)cc32)o1`, the activation is 0.3%.

On to `COc1ccccc1N1CC(C(=O)Nc2nnc(SCC(=O)NCC3CCCO3)s2)CC1=O` (configuration not stated), for which the activation was -0.1%.

As for `COCCN(C(=O)C(C)C)c1nnc(-c2ccc(C(C)(C)C)cc2)s1`, the activation is 0.5%.

As to `O=C(NC(c1ccc(Cl)cc1)c1cnccn1)C1CCN(Cc2ccc(Cl)cc2)CC1` (configuration not stated), the activation was 0.1%.

In the case of `O=C(Nc1nnc(-c2ccccc2)o1)c1cccc(S(=O)(=O)N2CCOCC2)c1`, the activation is 0.3%.

Consider `Cc1ccsc1C(=O)NCCc1ccco1`, for which the activation was -0.1%.

Regarding `CC(C)(C)c1cc(C(=O)N/N=C/c2ccc([N+](=O)[O-])s2)n[nH]1`, the activation is 2.7% (active).

For the compound `Cc1ccc(S(=O)(=O)N2CCCCC2)cc1NC(=O)[C@@H]1CCCN1C(=O)c1cccs1`, the activation is 0.1%.

Consider `CCn1c(SCc2cccc(C(=O)O)c2)nnc1-c1ccc(Cl)cc1`, for which the activation was 0%.

On to `O=C(O)c1ccccc1-c1cccc2nncn12`, for which the activation was 0.1%.

For the compound `O=C(Cn1nnc(N2CCCCC2)n1)c1ccc(Cl)c(Cl)c1`, the activation is -0.1%.

Take `Cc1ccc(Nc2cc(=O)n(C3CCCCC3)c(=O)[nH]2)cc1C`: the activation was 0.5%.

`O=C(NCCN1CCOCC1)Nc1cccc(Cl)c1`: the activation is -0.1%.

The values are drawn from PubChem BioAssay AID624168 (Sanford-Burnham Center for Chemical Genomics, 2012).
